Data reported in PubChem BioAssay.

target: NADPH oxidase 2 (Homo sapiens) (UniProt P04839); experiment: NOX2-dependent H2O2 signal modulators, primary screen, NOX inhibitor project, cell-based, HEK293-NOX2, PMA-stimulated, Amplex Red fluorescence (AID 1159); details: 45 min, higher = more signal, called active from +8 up or from −8 down; also: test concentration not given here
Sequence (P04839 whole entry, looked up): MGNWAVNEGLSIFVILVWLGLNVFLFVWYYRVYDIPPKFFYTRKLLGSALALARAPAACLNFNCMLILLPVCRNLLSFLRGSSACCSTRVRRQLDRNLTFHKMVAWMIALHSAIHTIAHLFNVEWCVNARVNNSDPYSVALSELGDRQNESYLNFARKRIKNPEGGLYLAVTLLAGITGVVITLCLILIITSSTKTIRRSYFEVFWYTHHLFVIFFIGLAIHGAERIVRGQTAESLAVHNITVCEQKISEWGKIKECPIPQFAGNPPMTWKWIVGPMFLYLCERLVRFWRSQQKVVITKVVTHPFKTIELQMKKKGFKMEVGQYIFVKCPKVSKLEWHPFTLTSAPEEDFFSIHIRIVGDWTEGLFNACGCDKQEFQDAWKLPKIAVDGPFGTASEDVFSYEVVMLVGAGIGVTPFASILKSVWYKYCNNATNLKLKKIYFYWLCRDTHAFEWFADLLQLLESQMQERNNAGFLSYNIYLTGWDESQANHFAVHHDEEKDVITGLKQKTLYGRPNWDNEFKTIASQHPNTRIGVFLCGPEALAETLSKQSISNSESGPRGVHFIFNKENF

z-score, inactive:
COC(=O)C(CC#Cc1ccc2c(c1)[C@]1(C(=O)N2)[C@H](c2ccc(O)cc2)N2[C@H](c3ccccc3)[C@H](c3ccccc3)OC(=O)[C@H]2[C@@H]1C(=O)Nc1nc2ccccc2s1)C(=O)OC 2.11
O=C1[C@H]2C=C(Br)[C@H](C[C@@H]2OCCCCO)[C@@]12CO2 0.45
Cc1ccc(C(C)CC(O)C2C=CC3C(=O)N(c4ccccc4)C(=O)C3N2Nc2ccc([N+](=O)[O-])cc2)o1 (stereo unspecified) 0.414
COCCOC(=O)N1C(=O)[C@@]2(c3cc(C#CCCO)ccc31)[C@H](C(=O)Nc1nc3ccccc3s1)[C@H]1C(=O)O[C@H](c3ccccc3)[C@H](c3ccccc3)N1[C@@H]2c1ccc(OCCO)cc1 0.82
CCCCC(O)C1C=CC2C(=O)N(c3ccccc3)C(=O)C2N1Nc1ccccc1F (stereo unspecified) -1.2
[N-]=[N+]=Nc1ccccc1C[C@]1(C(=O)NCC(O)CO)N=C(c2ccc(OCCCO)cc2)O[C@H]1c1ccccc1N=[N+]=[N-] (stereo partly specified) -2.76
C=C(CCCC)/C(=C/C[C@@H](OC(C)=O)c1ccccc1OCCO)c1cnc2ccccc2c1 -1.87
OC([C@@H]1CC(c2ccccc2)=NO1)[C@H]1CC(c2ccccc2)=NO1 (stereo partly specified) -0.51
[N-]=[N+]=NCc1ccccc1[C@H]1OC(c2ccc(OCCCO)cc2)=N[C@@]1(Cc1ccccc1)C(=O)NCc1ccccc1 1.08
O=C(NCc1ccccc1)[C@@H]1c2ccccc2C(=O)N(CC23CC4CC(CC(C4)C2)C3)[C@H]1c1ccc(CO)cc1 -2.38

target: NADPH oxidase 4 (Homo sapiens) (UniProt Q9NPH5); experiment: NOX4-dependent H2O2 signal modulators, primary screen, NOX inhibitor project, cell-based, HEK293-NOX4, tetracycline-induced, Amplex Red fluorescence (AID 1160); details: 45 min, higher = more signal, called active from +8 up or from −8 down
Sequence (Q9NPH5 whole entry, looked up): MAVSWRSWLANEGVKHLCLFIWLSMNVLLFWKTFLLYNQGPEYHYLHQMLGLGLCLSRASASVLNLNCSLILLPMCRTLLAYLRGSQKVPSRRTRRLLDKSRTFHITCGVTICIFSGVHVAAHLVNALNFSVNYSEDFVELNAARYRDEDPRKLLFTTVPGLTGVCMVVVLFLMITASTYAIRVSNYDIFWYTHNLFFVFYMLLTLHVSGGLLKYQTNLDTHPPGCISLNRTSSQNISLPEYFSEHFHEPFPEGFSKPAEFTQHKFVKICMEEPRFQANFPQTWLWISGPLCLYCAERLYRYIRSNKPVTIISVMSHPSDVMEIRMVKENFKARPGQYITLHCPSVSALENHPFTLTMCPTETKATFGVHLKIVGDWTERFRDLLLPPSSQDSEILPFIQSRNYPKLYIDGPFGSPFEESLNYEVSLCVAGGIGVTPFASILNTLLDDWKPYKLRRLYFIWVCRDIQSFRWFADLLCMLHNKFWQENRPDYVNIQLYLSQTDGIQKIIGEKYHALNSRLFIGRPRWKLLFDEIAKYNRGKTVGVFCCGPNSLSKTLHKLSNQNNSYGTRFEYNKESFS

z-score, inactive:
O=C1C2C=CC(C(O)C3CCCCC3)N(Nc3ccc([N+](=O)[O-])cc3)C2C(=O)N1c1ccccc1 (stereo unspecified) -3.38
C=CCNC(=O)[C@H]1[C@@H]2C(=O)O[C@@H](c3ccccc3)[C@@H](c3ccccc3)N2[C@@H](c2ccc(OCCO)cc2)[C@]12C(=O)N(C(=O)OCCOC)c1ccccc12 0.743
O=C1C2C=CC(C(O)c3c(F)cccc3Cl)N(Nc3ccccc3)C2C(=O)N1c1ccccc1 (stereo unspecified) -3.01
CC(C)c1ccc(NN2C(C(O)c3cc(C(F)(F)F)cc(C(F)(F)F)c3)C=CC3C(=O)N(c4ccccc4)C(=O)C32)cc1 (stereo unspecified) -5.07
[N-]=[N+]=NCc1ccccc1C[C@]1(C(=O)O)N=C(c2ccc(OCCCO)cc2)O[C@H]1c1ccccc1N=[N+]=[N-] 0.705
O=C1O[C@H](c2ccccc2)[C@H](c2ccccc2)N2[C@H]1[C@@H](C(=O)NC[C@H](O)c1ccccc1)[C@]1(C(=O)Nc3ccccc31)[C@H]2c1ccc(OCCO)cc1 1.02
COC(=O)[C@@]1(Cc2ccc(F)cc2)[C@H]2c3cc(C(=O)N4CCCC4)n(Cc4ccc(C)o4)c3C[C@H]2CN1C(=O)c1ccccc1 -0.466
COc1ccc([Si](C)(C)[C@H]2[C@H](CCn3cc([C@H](O)c4ccccc4)nn3)O[C@@]3(C(=O)N(Cc4cccc(N5CCOC5=O)c4)c4ccccc43)[C@@H]2C)cc1 2.51
COc1ccc(CCNC(=O)[C@@]2(C)c3ccccc3C(=O)N(Cc3cc(F)cc(C(F)(F)F)c3)[C@H]2c2ccc(CO)cc2)cc1 -1.28
O=C1O[C@@H](c2ccccc2)[C@@H](c2ccccc2)N2[C@@H](c3ccc(OCCO)cc3)[C@]3(C(=O)Nc4ccccc43)[C@@H](C(=O)NC[C@H](O)c3ccccc3)[C@H]12 0.918
C=C(/C(=C/C[C@@H](OC(C)=O)c1ccc(OCCO)cc1)c1cnc2ccccc2c1)C(C)C -0.926
O=C1OCC=C[C@H]2OC34C=CCN(CCN5CCOCC5)C(=O)[C@H]3N(CCCO)C(=O)[C@@H]4[C@@H]12 (stereo partly specified) -1.16
C=CC[C@]1(C(=O)NCCCOC)N=C(c2ccc(OCCCO)cc2)O[C@H]1c1ccccc1N=[N+]=[N-] 1.33
COCC(=C=CC[C@H](O)c1ccccc1OCCO)C[C@H](O)c1cc(Cl)cc(Cl)c1O -2.45
COC(=O)c1c(CC[C@@H](CO)NC(=O)N2CCC[C@H]2Cn2cc(-c3ccccn3)nn2)oc(C(C)=O)c1C(=O)OC -1.44
C=CCN(Cc1ccccc1)C(=O)C(c1cccs1)N(CCOCCO)C(=O)/C=C\C(=O)O (stereo unspecified) -0.515
